# Luc counter: blocks Kinase-Glo luciferase, a counter-screen artifact; Q27757; Kinase-Glo luciferase, ATP luminescence, 8 min; Potency, µM (series often up to 38.3 µM), hits mostly inhibitors; actives 0.28% (n = 200,000); note: nearly all actives have a fitted effect of over 60% in size
#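 Substrate mix (final 50 mM imidazole pH 7.2, 50 mM KCl, 7 mM MgCl2, 10 uM ATP, 0.01% Tween 20, 0.05% BSA) plus pin-tool compound, then Kinase-Glo detection mix; 8 min ambient, luminescence read.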
# VP16 counter: Gal4-VP16 reporter inhibition counter-screen | AID 2546 | Potency, µM (doses to about 53.6 µM), actives largely listed as inhibitors | actives 3.5% (n = 310,000) | Drosophila S2 Gal4-VP16 UAS-luciferase, luminescence, 20 h;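 note: Gal4-VP16 expression switched on by copper sulfate through the metallothionein promoter; nearly all actives have a fitted effect of over 50% in size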
# RORg inh: ROR gamma (mouse) transcription inhibition; P51450; Drosophila S2 Gal4-RORgamma UAS-luciferase reporter, 20 h; Potency, µM (highest dose often 53.6 µM), usual class: inhibitors; actives 5.4% (n = 310,000); AID 2551; note: nearly all actives have a fitted effect of over 60% in size
# Target sequence (P51450 whole entry, looked up, the tested form may be a part): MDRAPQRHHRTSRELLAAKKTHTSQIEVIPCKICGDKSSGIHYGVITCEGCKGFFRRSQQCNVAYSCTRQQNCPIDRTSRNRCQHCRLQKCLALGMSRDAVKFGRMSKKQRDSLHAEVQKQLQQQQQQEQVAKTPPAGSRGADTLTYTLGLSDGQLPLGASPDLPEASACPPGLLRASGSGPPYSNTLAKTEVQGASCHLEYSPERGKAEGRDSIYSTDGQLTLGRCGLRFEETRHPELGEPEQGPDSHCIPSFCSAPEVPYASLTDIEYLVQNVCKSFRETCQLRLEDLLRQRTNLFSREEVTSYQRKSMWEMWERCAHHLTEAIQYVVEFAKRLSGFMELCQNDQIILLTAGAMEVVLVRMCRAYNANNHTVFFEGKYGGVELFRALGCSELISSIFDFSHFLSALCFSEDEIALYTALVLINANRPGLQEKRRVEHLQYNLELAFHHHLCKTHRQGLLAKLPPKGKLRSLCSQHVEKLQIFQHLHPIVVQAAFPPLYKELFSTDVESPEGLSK
#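 Drosophila S2 cells stably expressing Gal4-DBD/mouse RORγ fusion under metallothionein promoter plus UAS-luciferase; compound 1 h, then 700 uM CuSO4 induction for 20 h at ambient temperature; inhibition read as reduced luminescence.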
# A number is an active result; . = inactive; ? = inconclusive; / = not tested or not shown; [ ] = another dose, or the depositor's remark. Sampled rows, rich in hits. Any-hit rate of the full collection: about 6.4%. Calls come from the whole dose curve; as a rule, active = well fitted curve in the direction sought with a large enough effect; inconclusive = small, poorly fitted or top-dose-only effect, or another doubt; inactive = no such curve, though single readings can be large; an effect the other way counts as inactive or inconclusive.
SMILES,Luc counter,VP16 counter,RORg inh
COc1ccc(NC2=Nc3ccccc3N3C2=Nc2c(c(C)nn2-c2ccc(C)cc2)C3c2cccnc2)cc1 (stereo not drawn),.,.,.
CCOC(=O)Cc1cc(=O)n2[nH]c(-c3ccc(C)cc3)cc2n1,.,.,.
O=C(N/N=C/c1ccc2c(c1)OCO2)c1sc2cc(Cl)ccc2c1Cl,.,.,.[10 µM]
C=CCn1c(-c2cc3cccc(OC)c3o2)n[nH]c1=S,.,?,3.5µM
COc1ccc(NC(=S)NCc2ccc(Cl)cc2)c(OC)c1,/,?,.[1.91 µM]
CC1CC(C)CN(S(=O)(=O)c2ccc(C(=O)Nc3nnc(C4CC4)o3)cc2)C1 (stereo not drawn),/,0.63µM,0.56µM
CC(C)C[C@H](NC(=O)c1nc[nH]c1C(=O)N(C)Cc1ccccc1)C(=O)OCc1ccccc1,/,3.5µM,.
N#Cc1c(N2CCCC2)ccc(Br)c1Cl,/,.,.
O=C(CN1CCCC1)Nc1sc2c(c1C(=O)Nc1ccc(Br)cc1)CCC2,/,3.5µM,2µM
CCc1ccc(NC(=S)N2CCCC(C(F)(F)F)C2)cc1 (stereo not drawn),.,?,13µM
O=[N+]([O-])c1ccccc1/C=N\N1CCN(Cc2ccccc2Cl)CC1,/,.,.
O=C(OCCOc1ccccc1)c1n[nH]c2ccccc12,/,.,.
O=C(CSc1cccc2cccnc12)N/N=C/c1ccc(O)cc1,/,.,.
O=C(NC(=S)Nc1ccccc1N1CCCCC1)c1ccco1,.,4µM,3.2µM
Cc1ccc(/C=C2\SC(=S)N(CCCC(=O)Nc3cccnc3)C2=O)cc1,/,2.2µM,6.3µM
COc1ccc(/C=N/NC(=O)Cc2ccc(Cl)cc2)cc1OC,.,.,.
CC(C)C[C@H](NC(=O)c1[nH]cnc1C(=O)N[C@@H](C)C(=O)OC(C)(C)C)C(=O)OC(C)(C)C,/,?,6.3µM
Cc1cc(C)c2c(=O)n(CC(=O)NCCCN3CCOCC3)sc2n1,7.9µM,5µM,4µM
NNC(=O)CCCCCCCCCCOCCCCO,/,.,.
COc1ccc(-c2oc3ccccc3c(=O)c2OC(C)=O)cc1,.,?,7.1µM
COC(=O)/C=C1/N/C(=N\c2nc(C)cc(C)n2)N(c2ccc(Cl)cc2)C1=O,.,.,?
CCN(Cc1ccncc1)Cc1nc(Cc2ccccc2Cl)no1,.,.,.
CC1(C)Cc2c(oc3ncn4ncnc4c23)CO1,.,.,.
O=C(Cc1c[nH]c2ccccc12)N/N=C/c1ccccc1O,/,10µM,2.2µM
O=C1N/C(=N/O)S/C1=C/c1cccc([N+](=O)[O-])c1,.,.,.
SMILES,Luc counter,VP16 counter,RORg inh
O=C(COc1ccc(Cl)cc1)N/N=C/c1cccc2cccnc12,/,10µM,12.6µM
Cc1ccc(/C=C2\C(=O)ON=C2c2ccccc2)o1,.,.,.
C[C@H]1[C@H](C)CC[C@]2(C(=O)O)CC[C@]3(C)C(=CC[C@H]4[C@]3(C)C[C@@H](O)C3[C@](C)(CO)[C@H](O)[C@@H](O)C[C@]34C)[C@H]12 (stereo partly drawn),.[7.66 µM],/,/
O=C(NC1CCCCC1)C(c1cccnc1)N(C(=O)CCl)c1cccc(Cl)c1 (stereo not drawn),.,?,13µM
Cc1ccc(NC(=O)CN2C(=O)N/C(=C/c3ccc(C)o3)C2=O)cc1,.,?,.
COc1cccc(-c2nnc(SCC(=O)OC(C)C)n2Cc2ccco2)c1,/,.,.
CCCc1c(C(=O)N/N=C/c2cccs2)nnn1-c1nonc1N,/,6.31µM,?
CC(=O)N/C(=N/c1nc(C)cc(C)n1)Nc1cccc(C)c1C,/,.,.
COc1ccc(-c2ccc(N)[n+](CCCC(=O)O)n2)cc1,.,.,.
Cc1ccc(-c2ocnc2C(=O)Nc2nc(C)cs2)cc1,/,?,.[1.91 µM]
COc1cc2cc(C(=O)N(C)C3CCS(=O)(=O)C3)[nH]c2cc1OC (stereo not drawn),/,.,20µM
CC1CN(C(=S)NC(=O)c2ccco2)CC(C)O1 (stereo not drawn),.,20µM,3.98µM
Cc1c(-c2ccc(Cl)cc2)oc(=O)c2c(N)n(-c3ccccc3)nc12,.,?,7.9µM
COCCNC(=O)NC12CC3(C)CC(C)(CC(C)(C3)C1)C2,.,.,.
O=C(O)c1cc(=O)[nH]c(=O)[nH]1,/,.,.
O=C(NCC(=O)N1CC(O)CC1C(=O)N1CCCC1C(=O)OCc1ccccc1)OCc1ccccc1 (stereo not drawn),.,.,.
Cc1occc1C(=O)Nc1ccc2c(c1)OCO2,?,.,.
Cc1ccc(-n2nnnc2-c2cnc(N3CCCC3)nc2C(F)(F)F)cc1,.,15.8µM,?
COc1ccc2c(c1)[N+](=O)C(/C(C)=N/NC(N)=S)=C(C)[N+]2=O,.[7.66 µM],/,/
CCCn1nnnc1NC(=O)c1ccc2ccccc2c1,.,1µM,1.6µM
COc1cc(NC(=O)Cc2ccccc2)cc(OC)c1,.,.,.
N#Cc1c(-c2ccccc2)nc2n1CCS2,.,.,.
Cn1ccnc1CN1CCCCC1C(=O)Nc1ccc(Oc2cccnc2)cc1 (stereo not drawn),/,.,.
O=C(/C=C/c1cccc(F)c1)c1ccc(N2CCOCC2)cc1,/,22µM,?
O=C(CCc1ccccc1)Nc1ccccc1[N+](=O)[O-],/,.,.
SMILES,Luc counter,VP16 counter,RORg inh
C[C@H](NC(=O)C1CCN(S(=O)(=O)c2ccccc2)CC1)C(=O)NCc1ccc(F)cc1,/,.,.
O=C(O)COc1c(-c2ccco2)oc2ccccc2c1=O,.,.,.
O=C(OCC(=O)N1CCc2ccccc2C1)c1cc(=O)[nH]c2ccccc12,/,.,.
C=C(c1ccc(OC)cc1)c1ccc(OC)cc1,.,.,.
CC(C)C[C@H](NC(=O)c1nc[nH]c1C(=O)NCC(=O)OC(C)(C)C)C(=O)OCc1ccccc1,/,18µM,4µM
O=C(O)CNC(=O)c1ccccc1Br,.,.,.
Cc1ccc(C)c(N(C)C(=O)c2cc3c(=O)[nH]c4ccc(C)cc4c3s2)c1,/,.,.
